Experimental data as given in ChEMBL document CHEMBL3988442, “University of Dundee, Small-Polar-MMV Screening Library” (2021).
For some assays here: Measured potencies and affinities stand elsewhere.

How the values were obtained:
Design in all cases: scale not given: direction of the effect not stated beside the values
[1] = biological target: Protein translocase subunit SecA (Escherichia coli (strain K12)) (UniProt P10408); assay: Assay to Identify E. coli SecA ATPase Inhibitors; type: functional; conditions: 30 µM
Chain of Protein translocase subunit SecA (Escherichia coli (strain K12)) (P10408 whole entry): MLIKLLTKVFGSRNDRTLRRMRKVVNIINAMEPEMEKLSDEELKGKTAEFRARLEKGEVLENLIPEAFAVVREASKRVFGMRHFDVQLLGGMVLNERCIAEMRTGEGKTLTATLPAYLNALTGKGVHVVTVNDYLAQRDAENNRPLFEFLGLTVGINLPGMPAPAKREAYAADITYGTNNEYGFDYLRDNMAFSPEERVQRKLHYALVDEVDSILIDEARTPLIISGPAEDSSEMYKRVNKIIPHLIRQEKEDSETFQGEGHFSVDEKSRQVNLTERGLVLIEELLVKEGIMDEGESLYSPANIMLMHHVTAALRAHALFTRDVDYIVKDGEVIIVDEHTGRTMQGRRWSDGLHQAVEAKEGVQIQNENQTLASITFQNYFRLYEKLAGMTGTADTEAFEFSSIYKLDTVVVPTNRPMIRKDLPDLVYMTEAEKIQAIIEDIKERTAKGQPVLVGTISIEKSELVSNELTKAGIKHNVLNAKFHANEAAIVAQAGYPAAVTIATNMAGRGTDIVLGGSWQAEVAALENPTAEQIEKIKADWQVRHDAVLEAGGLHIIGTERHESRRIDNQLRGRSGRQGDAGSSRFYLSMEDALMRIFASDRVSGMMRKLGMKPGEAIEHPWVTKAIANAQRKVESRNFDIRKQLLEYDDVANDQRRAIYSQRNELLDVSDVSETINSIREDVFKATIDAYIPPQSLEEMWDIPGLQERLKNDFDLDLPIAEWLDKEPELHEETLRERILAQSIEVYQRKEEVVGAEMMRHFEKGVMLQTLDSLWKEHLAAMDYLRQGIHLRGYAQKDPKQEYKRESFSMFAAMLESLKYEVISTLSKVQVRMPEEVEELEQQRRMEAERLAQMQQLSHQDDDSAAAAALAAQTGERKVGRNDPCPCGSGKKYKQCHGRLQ

[2] = biological target: T1, Ubiquitin-activating enzyme e1, putative (Leishmania donovani (strain BPK282A1)) (UniProt E9BSI1); assay: Leishmania donovani Ubiquitin Activating Enzyme (LdE1); type: functional; conditions: 30 µM
T1 sequence (whole entry): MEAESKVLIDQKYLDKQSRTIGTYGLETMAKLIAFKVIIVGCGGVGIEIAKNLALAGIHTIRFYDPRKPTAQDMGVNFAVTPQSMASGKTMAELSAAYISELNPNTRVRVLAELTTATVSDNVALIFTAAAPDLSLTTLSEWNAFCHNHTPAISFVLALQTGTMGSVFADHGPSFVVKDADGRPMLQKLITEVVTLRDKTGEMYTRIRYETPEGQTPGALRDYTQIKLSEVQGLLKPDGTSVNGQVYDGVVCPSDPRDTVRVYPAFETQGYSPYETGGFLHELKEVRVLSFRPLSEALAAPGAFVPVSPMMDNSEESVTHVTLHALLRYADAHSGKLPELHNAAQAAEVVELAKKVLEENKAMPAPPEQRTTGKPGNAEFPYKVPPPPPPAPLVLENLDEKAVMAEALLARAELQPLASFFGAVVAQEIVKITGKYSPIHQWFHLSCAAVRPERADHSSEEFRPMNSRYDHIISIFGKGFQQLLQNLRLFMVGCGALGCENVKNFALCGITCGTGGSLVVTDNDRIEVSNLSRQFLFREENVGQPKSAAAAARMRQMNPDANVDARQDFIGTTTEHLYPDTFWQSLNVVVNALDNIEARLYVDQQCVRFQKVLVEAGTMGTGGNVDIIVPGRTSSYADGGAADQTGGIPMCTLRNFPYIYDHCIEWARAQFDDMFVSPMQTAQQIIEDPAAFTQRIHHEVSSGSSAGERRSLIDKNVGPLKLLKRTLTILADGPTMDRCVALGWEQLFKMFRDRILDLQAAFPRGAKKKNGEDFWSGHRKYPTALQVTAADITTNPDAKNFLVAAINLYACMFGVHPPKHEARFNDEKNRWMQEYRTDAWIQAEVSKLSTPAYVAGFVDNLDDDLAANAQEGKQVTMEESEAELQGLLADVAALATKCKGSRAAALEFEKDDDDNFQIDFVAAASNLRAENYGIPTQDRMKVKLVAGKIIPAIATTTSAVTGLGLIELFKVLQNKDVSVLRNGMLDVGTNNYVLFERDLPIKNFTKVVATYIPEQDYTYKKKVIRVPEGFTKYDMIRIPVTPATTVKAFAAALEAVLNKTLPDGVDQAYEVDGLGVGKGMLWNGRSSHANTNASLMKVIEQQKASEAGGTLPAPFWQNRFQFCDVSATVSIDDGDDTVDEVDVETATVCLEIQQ

[3] = biological target: AMP-activated protein kinase, AMPK (Homo sapiens) (UniProt P54646+O43741+P54619+Q9UGJ0+Q9Y478+Q13131+Q9UGI9); assay: AMP-dependent Kinase enzyme assay. An in vitro enzyme assay that detects ADP turnover that is directly proportional to AMPK activity. This uses naive AMPK that is activated during the assay with MK-8722; type: functional; conditions: 30 µM
[4] = biological target: Sialic acid-binding Ig-like lectin 9 (Homo sapiens) (UniProt Q9Y336); assay: Hs-Siglec9 ALPHAscreen SOP 20170721; conditions: 10 µM
Chain of Sialic acid-binding Ig-like lectin 9 (Homo sapiens) (Q9Y336 whole entry): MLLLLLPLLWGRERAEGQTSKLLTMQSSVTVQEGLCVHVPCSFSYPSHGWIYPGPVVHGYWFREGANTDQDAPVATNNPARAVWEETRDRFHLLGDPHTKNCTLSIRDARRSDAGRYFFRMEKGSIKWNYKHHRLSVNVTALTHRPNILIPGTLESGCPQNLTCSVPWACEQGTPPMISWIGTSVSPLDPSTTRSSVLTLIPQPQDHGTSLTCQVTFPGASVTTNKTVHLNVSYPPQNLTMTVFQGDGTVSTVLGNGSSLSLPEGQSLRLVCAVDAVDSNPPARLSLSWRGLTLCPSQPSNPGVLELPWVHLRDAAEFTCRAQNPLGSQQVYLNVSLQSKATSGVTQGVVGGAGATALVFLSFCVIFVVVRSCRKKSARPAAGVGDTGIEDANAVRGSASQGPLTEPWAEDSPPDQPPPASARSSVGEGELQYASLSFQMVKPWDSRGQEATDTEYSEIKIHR

Trypanosoma cruzi = assay: Trypanosoma cruzi phosphomannomutase and mannose-1-phosphate guanylyltransferase assay; type: functional; conditions: 10 µM
[5] = biological target: T2, Arginase-2, mitochondrial (Homo sapiens) (UniProt P78540); assay: in vitro enzyme assay to detect the production of urea directly proportional to the activity of Arginase II; type: functional; conditions: 33.3 µM; also: in the data most compounds retested in dose-response had high values
T2 sequence (whole entry): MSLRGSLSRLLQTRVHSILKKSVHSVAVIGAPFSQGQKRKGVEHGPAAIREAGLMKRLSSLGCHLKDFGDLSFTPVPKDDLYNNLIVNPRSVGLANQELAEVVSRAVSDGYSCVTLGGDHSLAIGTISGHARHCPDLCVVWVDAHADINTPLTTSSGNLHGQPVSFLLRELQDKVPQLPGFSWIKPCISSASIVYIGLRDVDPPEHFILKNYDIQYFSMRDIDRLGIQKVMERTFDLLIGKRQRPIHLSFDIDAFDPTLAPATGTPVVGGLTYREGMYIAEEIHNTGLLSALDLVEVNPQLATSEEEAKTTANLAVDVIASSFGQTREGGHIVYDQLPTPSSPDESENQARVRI

[6] = biological target: T3, Proteasome subunit beta (Trypanosoma cruzi) (UniProt O96673); assay: Trypanosoma cruzi proteasome chymotrypsin-like activity (TcProtChymo) assay.; also: in the data most compounds retested in dose-response had high values; type: functional; conditions: 9.37 µM
T3 sequence (whole entry): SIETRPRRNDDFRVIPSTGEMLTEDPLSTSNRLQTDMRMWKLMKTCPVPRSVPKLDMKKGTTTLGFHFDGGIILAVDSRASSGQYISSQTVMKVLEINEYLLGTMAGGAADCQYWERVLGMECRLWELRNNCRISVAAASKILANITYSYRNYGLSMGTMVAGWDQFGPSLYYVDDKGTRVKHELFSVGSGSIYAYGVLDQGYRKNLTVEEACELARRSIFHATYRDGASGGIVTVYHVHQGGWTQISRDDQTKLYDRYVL

Homo sapiens = organism: Homo sapiens; assay: To identify inhibition of the IFN signalling (Jak-Stat) pathway via expression of an eGFP reporter gene under the control of an IFN-stimulated response element (ISRE) containing MxA promoter.; type: functional; conditions: 30 µM
[7] = biological target: T4, Tyrosyl-tRNA synthetase, putative (Trypanosoma cruzi (strain CL Brener)) (UniProt Q4DSP6); assay: Trypanosoma cruzi tyrosyl tRNA synthetase (TcYRS) _High Tyrosine SOP; type: functional; conditions: 30 µM; also: in the data most compounds retested in dose-response had high values
T4 sequence (whole entry): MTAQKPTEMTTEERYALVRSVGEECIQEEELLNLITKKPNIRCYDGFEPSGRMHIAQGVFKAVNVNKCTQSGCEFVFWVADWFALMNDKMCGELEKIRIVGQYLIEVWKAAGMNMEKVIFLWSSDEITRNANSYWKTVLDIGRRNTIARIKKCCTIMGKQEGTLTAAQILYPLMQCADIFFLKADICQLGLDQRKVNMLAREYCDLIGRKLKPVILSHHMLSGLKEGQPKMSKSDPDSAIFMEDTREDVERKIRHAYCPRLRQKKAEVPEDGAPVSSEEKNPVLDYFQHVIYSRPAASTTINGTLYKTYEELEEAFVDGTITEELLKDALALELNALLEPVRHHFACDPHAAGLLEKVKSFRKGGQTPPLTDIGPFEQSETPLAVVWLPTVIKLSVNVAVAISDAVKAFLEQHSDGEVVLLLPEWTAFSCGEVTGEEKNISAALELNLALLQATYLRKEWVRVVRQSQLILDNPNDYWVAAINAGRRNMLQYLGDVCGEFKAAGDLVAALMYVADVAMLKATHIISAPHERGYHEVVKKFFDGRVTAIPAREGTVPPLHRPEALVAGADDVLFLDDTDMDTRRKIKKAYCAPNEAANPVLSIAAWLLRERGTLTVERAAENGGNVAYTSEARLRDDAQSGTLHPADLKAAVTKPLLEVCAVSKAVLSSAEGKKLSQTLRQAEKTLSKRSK

[8] = biological target: T4, Tyrosyl-tRNA synthetase, putative (Trypanosoma cruzi (strain CL Brener)); assay: Trypanosoma cruzi tyrosyl tRNA synthetase (TcYRS) SOP; type: functional; conditions: 30 µM
[9] = biological target: Chromo domain-containing protein 1 (Saccharomyces cerevisiae (strain ATCC 204508 / S288c) (Baker's yeast)) (UniProt P32657); assay: ScCHD-1 Enzyme Inhibition Assay; type: functional; conditions: 30 µM; also: in the data most compounds retested in dose-response had high values
Chain of Chromo domain-containing protein 1 (Saccharomyces cerevisiae (strain ATCC 204508 / S288c) (Baker's yeast)) (P32657 whole entry, the tested form may be a part): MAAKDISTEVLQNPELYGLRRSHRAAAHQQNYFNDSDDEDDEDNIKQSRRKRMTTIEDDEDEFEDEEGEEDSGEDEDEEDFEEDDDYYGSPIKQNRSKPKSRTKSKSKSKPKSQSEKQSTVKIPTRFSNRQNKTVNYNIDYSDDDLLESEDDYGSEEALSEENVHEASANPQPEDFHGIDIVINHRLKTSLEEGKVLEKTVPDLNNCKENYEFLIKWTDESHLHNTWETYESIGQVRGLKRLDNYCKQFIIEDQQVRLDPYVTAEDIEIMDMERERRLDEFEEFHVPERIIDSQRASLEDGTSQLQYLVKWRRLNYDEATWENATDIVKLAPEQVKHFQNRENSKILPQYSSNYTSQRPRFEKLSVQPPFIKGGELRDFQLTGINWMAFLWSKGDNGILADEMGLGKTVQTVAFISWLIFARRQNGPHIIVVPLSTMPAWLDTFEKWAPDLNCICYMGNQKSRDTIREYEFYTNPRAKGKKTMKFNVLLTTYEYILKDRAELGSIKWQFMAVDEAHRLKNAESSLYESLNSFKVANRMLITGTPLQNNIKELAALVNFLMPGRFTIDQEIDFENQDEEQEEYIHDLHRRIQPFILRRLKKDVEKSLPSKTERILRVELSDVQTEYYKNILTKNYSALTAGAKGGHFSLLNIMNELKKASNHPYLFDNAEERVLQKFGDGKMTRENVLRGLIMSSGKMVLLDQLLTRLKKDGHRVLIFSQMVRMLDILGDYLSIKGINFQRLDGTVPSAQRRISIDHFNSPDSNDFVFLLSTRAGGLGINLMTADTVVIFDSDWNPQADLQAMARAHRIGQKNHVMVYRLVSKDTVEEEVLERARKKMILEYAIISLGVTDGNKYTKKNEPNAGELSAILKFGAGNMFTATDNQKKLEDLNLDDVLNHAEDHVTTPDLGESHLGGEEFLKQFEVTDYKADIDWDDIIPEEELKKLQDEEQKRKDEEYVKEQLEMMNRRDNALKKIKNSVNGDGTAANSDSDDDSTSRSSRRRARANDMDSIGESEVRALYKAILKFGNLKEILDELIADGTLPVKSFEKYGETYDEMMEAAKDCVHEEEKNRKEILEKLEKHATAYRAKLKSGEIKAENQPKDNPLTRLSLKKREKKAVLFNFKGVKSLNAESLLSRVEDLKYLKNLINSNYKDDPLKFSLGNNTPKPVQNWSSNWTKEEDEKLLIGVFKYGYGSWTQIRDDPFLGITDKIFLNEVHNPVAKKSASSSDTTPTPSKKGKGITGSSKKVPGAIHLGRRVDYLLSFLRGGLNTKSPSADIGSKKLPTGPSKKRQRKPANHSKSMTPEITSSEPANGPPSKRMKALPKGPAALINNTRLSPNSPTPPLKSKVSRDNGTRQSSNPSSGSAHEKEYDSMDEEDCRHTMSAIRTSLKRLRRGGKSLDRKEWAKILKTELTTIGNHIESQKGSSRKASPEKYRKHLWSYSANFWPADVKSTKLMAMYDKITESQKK

Work on `O=C(c1ccc2c(c1)COC2)N1CCN(CC2CC2)CC1` yielded a Percent Effect [1] of -2.51%, a Percent Effect [2] of 5.06% and a Percent Effect [3] of -1.47%. It also gave a Percent Effect [4] of 8.43%, a Percent Effect (Trypanosoma cruzi) of -0.283% and a Percent Effect [5] of -1.52%. It also gave a Percent Effect [6] of -2.21%, a Percent Effect (Homo sapiens) of 0.542% and a Percent Effect [7] of 4.43%. It also gave a Percent Effect [8] of -1.27% and a Percent Effect [9] of 1.49%.
`COCc1nc(C(=O)N2CCCC2c2c(C)nn(C)c2C)cs1` (centres undefined) showed a Percent Effect [1] of -0.948%, a Percent Effect [2] of -3.8% and a Percent Effect [3] of 3.43%. The Percent Effect [4] was 1.97%, the Percent Effect (Trypanosoma cruzi) was -1.33% and the Percent Effect [5] was 0.645%. The Percent Effect [6] was -0.172%, the Percent Effect (Homo sapiens) was 12% and the Percent Effect [7] was 3.12%. For the same compound, the Percent Effect [8] was 5.06% and the Percent Effect [9] was 2.98%.
With `COC1CCN(C(=O)CCc2c(C)nc3ccnn3c2C)CC1` the Percent Effect [1] was -0.424%, the Percent Effect [2] was 5.26% and the Percent Effect [3] was 1.13%. The Percent Effect [4] was -0.445%, the Percent Effect (Trypanosoma cruzi) was -3.64% and the Percent Effect [5] was 5.4%. It also gave a Percent Effect [6] of 1.95%, a Percent Effect (Homo sapiens) of -10.2% and a Percent Effect [7] of 4.43%. It also gave a Percent Effect [8] of 6.17% and a Percent Effect [9] of 5.83%.
`COCCNC(=O)NCCc1ccn(-c2ccccc2)n1` gave a Percent Effect [1] of -3.6%, a Percent Effect [2] of -3.8% and a Percent Effect [3] of 7.66%. For the same compound, the Percent Effect [4] was 4.04%, the Percent Effect (Trypanosoma cruzi) was 5.64% and the Percent Effect [5] was -0.215%. It also gave a Percent Effect [6] of 13.7%, a Percent Effect (Homo sapiens) of 5.09% and a Percent Effect [7] of -4.17%. For the same compound, the Percent Effect [8] was 10.1% and the Percent Effect [9] was -16.7%.
